# Results as given in PubChem BioAssay (NCATS).
# “And” between values parts separate entries of the source, which are not always exact repeats. Equal values may be shown once. Inconclusive results are not listed. Where a call stands in place of a potency, no number is given. A number with no mark means an inactive call. The source made the active and inactive calls. Calls come from the whole dose curve; as a rule, active = well fitted curve in the direction sought with a large enough effect; inconclusive = small, poorly fitted or top-dose-only effect, or another doubt; inactive = no such curve, though single readings can be large; an effect the other way counts as inactive or inconclusive.
# How the values were obtained:
# [1] = test system: Zika virus NS2B-NS3 protease (unlinked complex); test: Primary screen GU Rhodamine qHTS for Zika virus inhibitors: Unlinked NS2B-NS3 protease assay (AID 1347159); note: nearly all actives have a fitted effect of over 60% in size; note: potency is the fitted concentration of half-maximal effect
# In short: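 In dose–response format, inhibition of unlinked protease (25 nM) was measured with 1.5 microM bis-peptide Rhodamine110 substrate. Aprotinin served as the intraplate control.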
# [2] = test system: Zika virus NS2B-NS3 protease (linked construct); test: Primary screen NINDS Rhodamine qHTS for Zika virus inhibitors (AID 1347160); note: nearly all actives have a fitted effect of over 55% in size; note: potency is the fitted concentration of half-maximal effect
# In short: (§1)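 Each compound, titrated, sat 15 min with 25 nM linked protease before 1.5 microM Rhodamine110 substrate went in. Fluorescence gain over the next 15 min, in pH 8.0 Tris with Tween 20, gave Hill-fitted curves.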
# [3] = Confirmatory screen NINDS Rhodamine qHTS for Zika virus inhibitors (AID 1347161); note: nearly all actives have a fitted effect of over 60% in size; note: potency is the fitted concentration of half-maximal effect;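 for activity change, negative = inhibition: purified Zika NS2B-NS3 protease with linked NS2B cofactor domain and Rhodamine110 peptide substrate; series mostly up to about 110 µM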
# In short: as §1
# [4] = test system: Zika virus NS2B-NS3 protease (linked); test: 384 well plate NINDS AMC confirmatory qHTS for Zika virus inhibitors (AID 1347163); note: nearly all actives have a fitted effect of over 50% in size; note: potency is the fitted concentration of half-maximal effect;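 for activity change, negative = inhibition: linked protease at 5 30 or 60 nM final depending on run; fluorescence of AMC released from Ac-VKTGKR-AMC peptide cleaved by the protease; top concentration of the series differs between compounds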
# In short: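 Enzyme (5, 30 or 60 nM final) first met test compounds for ~15 min. The AMC-tagged peptide Ac-VKTGKR-AMC followed at 30 microM. Fluorescence was then recorded at 25 min and scaled against no-enzyme and no-inhibitor wells.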
# [5] = test system: Zika virus NS2B-NS3 protease (linked construct); test: 384 well plate NINDS Rhodamine confirmatory qHTS for Zika virus inhibitors (AID 1347164);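 note: fluorescence from protease cleavage of Ac-LKRR-rhodamine 110 substrate; nearly all actives have a fitted effect of over 65% in size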; note: potency is the fitted concentration of half-maximal effect; for activity change, negative = inhibition: top concentration of the series differs between compounds
# In short: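 Fluorescence at 485/538 nm was measured 25 minutes after adding 10 microM Ac-LKRR-Rd substrate, in the dark at room temperature. The protease (5, 30 or 60 nM final) had been preincubated ~15 minutes with compound; aprotinin as control.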
# [6] = HepG2 cells viability qHTS for Zika virus inhibitors (AID 1347168); note: potency is the fitted concentration of half-maximal effect
# In short: (§2)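 Luminescent ATP readout (CellTiter Glo) after 30 min at 37 degrees C gives viability; cells in DMEM + 4% FBS were treated 24 to 48 hours with compound, following overnight attachment.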
# [7] = Vero cells viability qHTS for Zika virus inhibitors (AID 1347167); note: potency is the fitted concentration of half-maximal effect
# In short: as §2
# [8] = Tertiary RLuc qRT-PCR qHTS assay for Zika virus inhibitors (AID 1347169); note: nearly all actives have a fitted effect of over 55% in size; note: potency is the fitted concentration of half-maximal effect; for activity change, negative = inhibition: top concentration of the series differs between compounds
# In short: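 Orthogonal cell-based readout: luminescence measured 1-1.5 hrs after adding live-cell Renilla substrate to Vero cells that had been infected with ZIKV-RLuc (MOI 1-2) post-compound, incubated 48-72 hrs at 37 degrees C.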
# [9] = qHTS to identify inhibitors of the type 1 interferon - major histocompatibility complex class I in skeletal muscle: primary screen against the NCATS LOPAC collection (AID 1347405);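 note: human myoblasts with HiBiT tag on endogenous HLA-B stimulated by IFN-beta; lytic HiBiT luminescence reporting HLA-B protein level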; note: potency is the fitted concentration of half-maximal effect
# In short: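 IFN-beta-stimulated (4 ng/ml) HLA-B HiBiT knock-in myoblasts, compound-treated 24 hrs up to 46 uM final; signal via LgBiT complementation and furimazine luminescence.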
# [10] = biological target: Lysine-specific demethylase 5B (Homo sapiens) (UniProt Q9UGL1); test: Optimization screen for KDM5B Histone Demethylases FDH coupled qHTS against the LOPAC library (AID 1347166)
# In short: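 KDM5BDeltaAP (200nM final) in 50mM HEPES pH 7.5, 0.01% Tween-20 was preincubated with compound for 10 min at room temperature. A substrate mix of 12.5uM H3K4Me3, 25uM a-ketoglutarate, ascorbate, Fe2+, NAD+ and formaldehyde dehydrogenase was then added. NADH fluorescence (340/450 nm) was read initially and after 30 min.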
# Lysine-specific demethylase 5B (Homo sapiens), sequence (Q9UGL1 whole entry, looked up): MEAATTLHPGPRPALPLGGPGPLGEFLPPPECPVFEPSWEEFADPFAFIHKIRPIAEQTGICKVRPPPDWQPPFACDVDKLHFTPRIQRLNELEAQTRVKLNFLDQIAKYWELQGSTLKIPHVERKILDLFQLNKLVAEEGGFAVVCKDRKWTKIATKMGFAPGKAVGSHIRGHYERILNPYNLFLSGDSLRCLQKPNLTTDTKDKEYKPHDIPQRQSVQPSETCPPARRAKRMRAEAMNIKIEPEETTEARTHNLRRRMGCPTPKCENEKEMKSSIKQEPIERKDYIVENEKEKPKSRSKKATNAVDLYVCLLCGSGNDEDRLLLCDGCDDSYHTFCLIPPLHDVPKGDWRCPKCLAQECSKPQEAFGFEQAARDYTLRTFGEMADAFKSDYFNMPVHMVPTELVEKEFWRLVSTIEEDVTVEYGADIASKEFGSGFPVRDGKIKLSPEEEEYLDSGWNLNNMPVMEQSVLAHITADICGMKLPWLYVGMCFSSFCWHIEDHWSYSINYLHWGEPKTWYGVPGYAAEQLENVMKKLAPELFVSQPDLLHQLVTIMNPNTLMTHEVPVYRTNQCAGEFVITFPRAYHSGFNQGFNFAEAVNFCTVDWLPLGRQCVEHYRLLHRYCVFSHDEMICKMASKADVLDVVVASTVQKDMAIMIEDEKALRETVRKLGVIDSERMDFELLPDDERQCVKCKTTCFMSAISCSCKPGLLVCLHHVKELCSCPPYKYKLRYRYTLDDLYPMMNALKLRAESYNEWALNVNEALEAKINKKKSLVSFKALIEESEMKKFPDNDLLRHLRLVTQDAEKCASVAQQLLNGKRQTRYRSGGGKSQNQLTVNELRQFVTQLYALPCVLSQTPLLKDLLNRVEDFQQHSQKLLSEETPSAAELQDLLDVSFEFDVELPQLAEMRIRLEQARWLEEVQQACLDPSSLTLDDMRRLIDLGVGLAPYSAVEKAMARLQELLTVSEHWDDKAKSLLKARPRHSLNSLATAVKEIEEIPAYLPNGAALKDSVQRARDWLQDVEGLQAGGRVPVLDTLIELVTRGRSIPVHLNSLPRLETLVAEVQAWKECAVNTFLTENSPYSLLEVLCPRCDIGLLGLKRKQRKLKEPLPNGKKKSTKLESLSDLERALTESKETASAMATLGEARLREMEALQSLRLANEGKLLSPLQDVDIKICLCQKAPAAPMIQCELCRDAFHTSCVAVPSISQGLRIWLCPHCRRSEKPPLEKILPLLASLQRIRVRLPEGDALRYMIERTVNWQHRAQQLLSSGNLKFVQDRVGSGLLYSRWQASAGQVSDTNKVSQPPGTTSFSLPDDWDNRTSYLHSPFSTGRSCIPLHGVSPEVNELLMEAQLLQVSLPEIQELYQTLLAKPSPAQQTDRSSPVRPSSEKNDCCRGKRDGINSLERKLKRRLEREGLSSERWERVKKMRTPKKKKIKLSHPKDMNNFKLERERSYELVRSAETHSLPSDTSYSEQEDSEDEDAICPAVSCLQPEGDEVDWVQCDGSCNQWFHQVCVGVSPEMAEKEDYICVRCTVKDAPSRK
smiles,measurement,setting,value
O=C(O)c1cccc(-c2noc(-c3ccccc3F)n2)c1,Potency,[1],inactive
same,Potency,[2],inactive
C=C(c1ccc(C(=O)O)cc1)c1cc2c(cc1C)C(C)(C)CCC2(C)C,Potency,[1],3.16 µM (active)
same,Potency,[3],1.96 µM (active) and 2.47 µM (active)
same,Potency,[4],22.4 µM (active)
same,Potency,[5],7.94 µM (active)
same,Potency,[6],inactive
O=C(OC1C[C@H]2CC[C@@H](C1)[N+]21CCCC1)C(O)(c1ccccc1)c1ccccc1 (stereo partly drawn),Potency,[1],inactive
same,Potency,[2],inactive
COc1cc2c(N3CCN(C(=O)Nc4ccc(OC(C)C)cc4)CC3)ncnc2cc1OCCCN1CCCCC1,Potency,[1],inactive
same,Potency,[2],inactive
CN(c1nccc(=O)[nH]1)C1CCN(c2nc3ccccc3n2Cc2ccc(F)cc2)CC1,Potency,[2],inactive
CN(C)C(=O)[C@H](O)[C@H](Cc1ccccc1)NC(=O)c1cc2cc(Cl)ccc2[nH]1,Potency,[1],inactive
same,Potency,[2],inactive
same,Potency,[7],inactive
same,Potency,[6],inactive
same,Potency,[8],inactive
same,Potency,[9],inactive
CCCS(=O)c1ccc2nc(NC(=O)OC)[nH]c2c1 (stereo not drawn),Potency,[2],inactive
c1cnc2cc3c(cc2n1)C1CNCC3C1,Potency,[1],inactive
same,Potency,[2],inactive
same,Potency,[9],inactive
COCCCOc1ccnc(CS(=O)c2nc3ccccc3[nH]2)c1C (stereo not drawn),Potency,[1],inactive
same,Potency,[2],inactive
CC(=O)O[C@H]1C(=O)[C@@]2(C)C([C@H](OC(=O)c3ccccc3)[C@]3(O)C[C@H](OC(=O)[C@H](O)[C@@H](NC(=O)c4ccccc4)c4ccccc4)C(C)=C1C3(C)C)[C@]1(OC(C)=O)CO[C@@H]1C[C@@H]2O (stereo partly drawn),Potency,[1],inactive
same,Potency,[2],inactive
same,outcome,[10],inactive
CCC1=C(C)CN(C(=O)NCCc2ccc(S(=O)(=O)NC(=O)NC3CCC(C)CC3)cc2)C1=O (stereo not drawn),Potency,[2],inactive
COc1ccc(C2(C#N)CCC(C(=O)O)CC2)cc1OC1CCCC1 (stereo not drawn),Potency,[1],inactive
same,Potency,[2],inactive
N[C@@H](Cc1cc(I)c(Oc2cc(I)c(O)c(I)c2)c(I)c1)C(=O)O,Potency,[2],6.31 µM (active)
same,Potency,[3],9.67 µM (active) and 12.6 µM (active)
same,Potency,[4],inactive
same,Potency,[5],10 µM (active)
same,Potency,[7],inactive
same,"activity change, negative = inhibition",[8],-3.48% [at 0.566 µM]
CC(=O)NC[C@H]1CN(c2ccc(N3CCOCC3)c(F)c2)C(=O)O1,Potency,[1],inactive
same,Potency,[2],inactive
same,Potency,[9],inactive
Cc1nccn1CC1CCc2c(c3ccccc3n2C)C1=O (stereo not drawn),Potency,[1],inactive
same,Potency,[2],inactive
COc1ccccc1N1CCN(CCN(C(=O)C2CCCCC2)c2ccccn2)CC1,Potency,[1],inactive
same,Potency,[2],inactive
same,outcome,[10],inactive
same,Potency,[9],inactive
Clc1ccc(C(Cn2ccnc2)OCc2c(Cl)cccc2Cl)c(Cl)c1 (stereo not drawn),Potency,[2],inactive
OC(CN1CCN(c2cccc(Cl)c2)CC1)C(c1ccccc1)c1ccccc1 (stereo not drawn),Potency,[1],inactive
same,Potency,[2],inactive
same,outcome,[10],inactive
COc1c(O)cc2c(c1O)[C@@H]1O[C@H](CO)[C@@H](O)[C@H](O)[C@H]1OC2=O,Potency,[2],inactive
CC(C)c1ccc2c(c1)c(SC(C)(C)C)c(CC(C)(C)C(=O)O)n2Cc1ccc(Cl)cc1,Potency,[3],1.56 µM (active)
same,Potency,[4],14.1 µM (active)
same,Potency,[5],14.1 µM (active)
same,outcome,[10],inactive
same,Potency,[6],inactive
CC(C)c1nc(CN(C)C(=O)N[C@H](C(=O)N[C@@H](Cc2ccccc2)C[C@H](O)[C@H](Cc2ccccc2)NC(=O)OCc2cncs2)C(C)C)cs1,Potency,[1],inactive
same,Potency,[2],inactive
CN(C)c1ccc(O)c2c1C[C@H]1C[C@H]3[C@H](N(C)C)C(=O)C(C(N)=O)=C(O)[C@@]3(O)C(=O)C1=C2O,Potency,[3],44.1 µM (active) and 35 µM (active)
same,Potency,[4],141 µM (active)
same,Potency,[5],89.1 µM (active)
same,Potency,[7],inactive
same,Potency,[6],inactive
Cc1ccc(NC(=O)c2ccc(CN3CCN(C)CC3)cc2)cc1Nc1nccc(-c2cccnc2)n1,Potency,[1],inactive
same,Potency,[2],inactive
COc1ccc2cc([C@H](C)C(=O)O)ccc2c1,Potency,[1],inactive
same,Potency,[2],inactive
same,outcome,[10],inactive
same,Potency,[9],inactive
Cc1ccc(Nc2nccc(N(C)c3ccc4c(C)n(C)nc4c3)n2)cc1S(N)(=O)=O,Potency,[1],inactive
same,Potency,[2],inactive
COc1cc(Nc2c(C#N)cnc3cc(OCCCN4CCN(C)CC4)c(OC)cc23)c(Cl)cc1Cl,Potency,[1],inactive
same,Potency,[2],inactive
CN(C)CCCC1(c2ccc(F)cc2)OCc2cc(C#N)ccc21 (stereo not drawn),Potency,[1],inactive
same,Potency,[2],inactive
same,outcome,[10],inactive
same,Potency,[9],inactive
O=c1c(O)c(-c2ccc(O)cc2O)oc2cc(O)cc(O)c12,Potency,[3],12.6 µM (active)
same,Potency,[4],141 µM (active)
same,Potency,[5],50.1 µM (active)
same,Potency,[8],inactive
same,Potency,[9],inactive
Cc1nc(Nc2ncc(C(=O)Nc3c(C)cccc3Cl)s2)cc(N2CCN(CCO)CC2)n1,Potency,[1],inactive
same,Potency,[2],inactive
same,Potency,[4],inactive
same,Potency,[7],282 µM (active)
same,Potency,[6],79.4 µM (active)
same,Potency,[8],224 nM (active)
CC(C)C[C@H](NC(=O)[C@H](Cc1ccccc1)NC(=O)c1cnccn1)B(O)O,Potency,[1],inactive
same,Potency,[2],inactive
same,Potency,[7],inactive
same,Potency,[6],0.0466 µM (active)
same,Potency,[8],37 nM (active)
CCN(CCO)CCCC(C)Nc1ccnc2cc(Cl)ccc12 (stereo not drawn),"activity change, negative = inhibition",[1],15.4% [at 11.5 µM]
same,"activity change, negative = inhibition",[2],-6.84% [at 4.91 µM]
CCC(C)(Oc1ccc(C2(c3ccc(OC(C)(CC)C(=O)O)cc3)CCCCC2)cc1)C(=O)O (stereo not drawn),Potency,[1],31.6 µM (active)
Cc1cc2c(s1)Nc1ccccc1N=C2N1CCN(C)CC1,Potency,[1],inactive
same,Potency,[2],inactive
CC1(C)C(=O)N(CCN2CCC(C(=O)c3ccc(F)cc3)CC2)c2ccccc21,outcome,[10],inactive
same,Potency,[9],inactive
COc1cc2c(cc1OC)C1CC(=O)C(CC(C)C)CN1CC2 (stereo not drawn),Potency,[3],inactive
same,Potency,[7],inactive
same,Potency,[6],inactive
same,Potency,[8],inactive
same,Potency,[9],inactive
CNC[C@H](O)c1ccc(O)c(O)c1,Potency,[9],inactive
Oc1ccc(-c2nc(-c3ccc(F)cc3)c(-c3ccncc3)[nH]2)cc1,Potency,[3],inactive
same,Potency,[7],inactive
same,Potency,[6],inactive
CCc1nc(N)nc(N)c1-c1ccc(Cl)cc1,Potency,[3],inactive
same,Potency,[7],inactive
same,Potency,[8],11.7 µM (active) and 16.5 µM (active)
O=C(O)c1cccnc1Nc1cccc(C(F)(F)F)c1,outcome,[10],inactive
same,Potency,[9],inactive
CC(=O)N1CCN(c2ccc(OC[C@H]3CO[C@](Cn4ccnc4)(c4ccc(Cl)cc4Cl)O3)cc2)CC1,outcome,[10],inactive
same,Potency,[9],inactive
CCOC(=O)C1=C(O)C(=O)N(Cc2ccccc2)C1,Potency,[9],inactive
O=c1c(O)c(-c2cc(O)c(O)c(O)c2)oc2cc(O)cc(O)c12,Potency,[3],14.1 µM (active)
same,Potency,[4],158 µM (active)
same,Potency,[5],39.8 µM (active)
same,"activity change, negative = inhibition",[8],40.4% [at 3.57 µM]
same,Potency,[9],inactive
O=c1ccc2ccc(O)c(O)c2o1,Potency,[9],inactive
C[C@@H](c1ncncc1F)[C@](O)(Cn1cncn1)c1ccc(F)cc1F,Potency,[9],inactive
Cc1cccc(C#Cc2ccccc2)n1,outcome,[10],inactive
same,Potency,[9],inactive
CC1(C)NC(=O)N(c2ccc([N+](=O)[O-])c(C(F)(F)F)c2)C1=O,outcome,[10],inactive
same,Potency,[9],inactive
O=C(c1ccccc1)c1ccc2n1CCC2C(=O)O (stereo not drawn),outcome,[10],inactive
same,Potency,[9],inactive
O=Nc1c(-c2c(O)[nH]c3cc(Br)ccc23)[nH]c2ccccc12,outcome,[10],inactive
same,Potency,[9],15.8 µM (active)
O=C(O)c1cn(-c2ccc(F)cc2)c2cc(N3CCNCC3)c(F)cc2c1=O,Potency,[7],inactive
same,Potency,[6],inactive
same,Potency,[8],inactive
Nc1nc(OCc2ccccc2)c2[nH]cnc2n1,outcome,[10],inactive
NNc1nncc2ccccc12,Potency,[9],inactive
Cc1cc(Cl)ccc1OCCCC(=O)NO,Potency,[9],inactive
Nc1nc(N)c(N=O)c(OCC2CCCCC2)n1,outcome,[10],inactive
Cc1nc(-c2ccc(OCC(C)C)c(C#N)c2)sc1C(=O)O,Potency,[3],31.2 µM (active)
same,Potency,[7],inactive
same,Potency,[6],inactive
same,Potency,[8],inactive
O=C(CCc1ccc(O)cc1)c1c(O)cc(O)cc1O,Potency,[9],inactive
C[C@@H](N)C1CCC(C(=O)Nc2ccncc2)CC1 (stereo partly drawn),outcome,[10],inactive
same,Potency,[9],inactive
O=C1c2c(O)cc(O)cc2OC(c2ccc(O)c(O)c2)C1O (stereo not drawn),Potency,[9],inactive
Nc1ccn([C@@H]2O[C@H](CO)[C@@H](O)C2O)c(=O)n1 (stereo partly drawn),outcome,[10],inactive
C[C@H](Cc1ccc(O)c(O)c1)[C@@H](C)Cc1ccc(O)c(O)c1,Potency,[9],inactive
S=c1nc[nH]c2nc[nH]c12,Potency,[7],inactive
same,Potency,[6],inactive
same,Potency,[8],20800 nM (active)
COc1c2occc2cc2ccc(=O)oc12,Potency,[5],inactive
same,Potency,[7],inactive
same,Potency,[6],inactive
same,Potency,[8],inactive
O=C1c2ccccc2-c2n[nH]c3cccc1c23,outcome,[10],inactive
NCCCCNCCCN,outcome,[10],inactive
same,Potency,[9],inactive
Cc1c(OCC(F)(F)F)ccnc1CS(=O)c1nc2ccccc2[nH]1 (stereo not drawn),Potency,[3],inactive
same,outcome,[10],inactive
same,Potency,[7],inactive
same,Potency,[6],inactive
same,Potency,[8],inactive
same,Potency,[9],inactive
Clc1ccc2c(N3CCN(CCCN4CCN(c5ccnc6cc(Cl)ccc56)CC4)CC3)ccnc2c1,Potency,[9],inactive
Cc1cc(O)c2c(c1)C(=O)c1cc(O)cc(O)c1C2=O,outcome,[10],inactive
same,Potency,[9],inactive
CCOC(=O)C(C)Oc1cccc2c(=O)n(CC(=O)Nc3ccc4c(c3)OCCO4)ccc12 (stereo not drawn),Potency,[9],inactive
